“And” between values parts separate entries of the source, which are not always exact repeats. Equal entries are not always repeated. The source made the active and inactive calls. The calls were made as follows: active = hit-call score of the fitted dose curve at least 0.9, where 1 is the maximum; inactive = score below 0.9.
Read-out: Interleukin-8 (IL8), CXCL8 (gene 3576)
Experiment: BSK_hDFCGF_IL8: BioMAP Diversity Plus: hDFCGF Assay for Interleukin-8 (IL8) Biomarker Activity (AID 2283058)
Conditions: primary human foreskin fibroblasts; actives raise or lower the signal
Experimental: BSK_hDFCGF is a cell-based, multiplexed-readout assay that uses foreskin fibroblast, a human skin primary cell, with measurements taken at 24 hours after chemical dosing in a 96-well plate.BSK_hDFCGF_IL8 is an assay component measured in the BSK_hDFCGF assay. It measures IL-8 antibody related to regulation of gene expression using ELISA technology.Data from the assay component BSK_hDFCGF_IL8 was analyzed into 1 assay endpoint. This assay endpoint, BSK_hDFCGF_IL8, was analyzed with bidirectional fitting relative to DMSO as the negative control and baseline of activity. Using a type of binding reporter, gain or loss-of-signal activity can be used to understand changes in the signaling as they relate to the gene CXCL8. Furthermore, this assay endpoint can be referred to as a primary readout, because this assay has produced multiple assay endpoints where this one serves a signaling function. To generalize the intended target to other relatable targets, this assay endpoint is annotated to the cytokine intended target family, where the subfamily is interleukins.
The levels of cell surface (or secreted, indicated by the prefix "s") biomarker endpoints were measured by ELISA. Overt cytotoxicity to cells in confluent adherent cultures (all systems other than the BT system) was assessed by measuring total protein levels using sulforhodamine B (SRB) staining in parallel cultures at the time of biomarker measurements, indicated as SRB endpoints. For proliferation assays for adherent cell types, individual cell types are cultured at sub-confluence and relative cell numbers quantified by SRB staining at time points optimized for each system (48 h: 3C and CASM3C systems; 72 h: BT and HDF3CGF systems; 96 h: SAg system). SRB was performed by staining cells with 0.1% SRB after fixation with 10% TCA and reading wells at 560 nm.Viability and proliferation of PBMC (T cells) was quantified by Alamar Blue reduction for the SAg and BT systems. For PBMC viability (referred to as PBMC Cytotoxicity within the assay endpoint names), cells were plated (75,000/well in a 96-well plate) and then chemical samples added for 1 h before addition of activators, SEB and TSST-1 (20 ng/mL final concentration each). Cells were incubated for 90 h. Then, Alamar Blue (20 uL/well) (Invitrogen, Cat DAL1100) was added for 6 h, and the plates were read with a fluorescence microplate reader at 546/580 nm (excitation/emission). For PBMC proliferation, cells were plated and activated as above but incubated for only 16 h prior to addition of Alamar Blue. Plates were read after 6 h.

| SMILES | outcome | AC50 |
| --- | --- | --- |
| CCCCCCCCc1ccc(Nc2ccc(CCCCCCCC)cc2)cc1 | inactive |  |
| CN1C(=O)N(C)C(O)C1O (stereo not given) | inactive |  |
| C=CCOc1c(Br)cc(Br)cc1Br | inactive |  |
| CCO[Si](CCCN=C=O)(OCC)OCC | inactive |  |
| CCCCNc1ccc(NCCCC)c2c1C(=O)c1ccccc1C2=O | inactive |  |
| CCCCCCCCCCCCCCCC[N+](C)(C)CC |  | 12.4 µM (active) |
| COc1ccc2nc(N)sc2c1 | inactive |  |
| C=CCOCC(O)CCl (stereo not given) | inactive |  |
| CCO[Si](C)(OCC)OCC | inactive |  |
| C=C[Si](OC(C)=O)(OC(C)=O)OC(C)=O | inactive |  |
| C/C=C\C/C=C/CCCCCCCCOC(C)=O | inactive |  |
| O=C(c1ccc(O)cc1)c1ccc(O)cc1O | inactive |  |
| CCCCC/C=C\C/C=C\CCCCCCCC(=O)OC | inactive |  |
| c1ccc2c(c1)ccc1cc3c(ccc4ccccc43)cc12 | inactive |  |
| CC1OC1C1CCC2(C)OC2C1 (stereo not given) | inactive |  |
| S=C(NC1CCCCC1)NC1CCCCC1 | inactive |  |
| O=C(Nc1ccccc1SSc1ccccc1NC(=O)c1ccccc1)c1ccccc1 | inactive |  |
| CC(C)(c1cc(Br)c(OCCO)c(Br)c1)c1cc(Br)c(OCCO)c(Br)c1 | inactive |  |

| SMILES | outcome | AC50 |
| --- | --- | --- |
| O=c1c2ccccc2oc2ccccc12 | inactive |  |
| C=CC(=O)OCC(Br)CBr (stereo not given) |  | 20 µM (active) |
| CO[Si](OC)(OC)c1ccccc1 | inactive |  |
| CCOc1nc(F)cc2nc(S(=O)(=O)Nc3c(Cl)cccc3C(=O)OC)nn12 | inactive |  |
| C#CC1(O)CC[C@H]2[C@@H]3CCC4=CCCC[C@@H]4[C@H]3CC[C@@]21C (stereo not given in full) | inactive |  |
| O=C1CCCN1CCO | inactive |  |
| O=C(Cl)c1cc(C(=O)Cl)cc(C(=O)Cl)c1 | inactive |  |
| c1ccc2c(c1)ccc1ncccc12 | inactive |  |
| N#[N+]c1ccc2c(S(=O)(=O)[O-])cccc2c1O | inactive |  |
| CCCCC(CC)COCC1CO1 (stereo not given) | inactive |  |
| c1ccc(-c2ccccn2)nc1 | inactive |  |
| CC(C)C(=O)C(C)C | inactive |  |
| CCCCC(CC)COC(=O)c1ccccc1O (stereo not given) | inactive |  |
| C=CC=CC=CCCCCC | inactive |  |
| Nc1ccc(N)c(Cl)c1 | inactive |  |
| O=Nc1ccc(O)cc1 | inactive |  |
| CCOC(=O)c1ccccc1C(=C1C=C(Br)C(=O)C(Br)=C1)c1cc(Br)c(O)c(Br)c1 |  | 8.71 µM (active) and 8.48 µM (active) |

— PubChem BioAssay (EPA / NIEHS)
